Screening results from PubChem.
In the library only some 9.5% were active in any assay of this set; here they are far more common.
Tau FP inhib: tau fibrillization inhibition (FP); P10636; K18 P301L tau heparin fibrillization, Alexa594 FP, 6 h; Potency, µM (series often up to 57.7 µM), inactives show at the top dose activity, negative = inhibition, hits mostly inhibitors; 280,000 tested, 0.39% active; AID 1468; note: nearly all actives have a fitted effect of over 55% in size
Target sequence (P10636 561-689 P618L limits assumed): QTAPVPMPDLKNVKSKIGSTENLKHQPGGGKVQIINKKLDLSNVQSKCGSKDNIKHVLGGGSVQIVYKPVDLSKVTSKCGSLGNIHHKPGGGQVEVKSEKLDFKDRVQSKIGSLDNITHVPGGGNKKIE
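Recombinant K18 P301L […], labeled with Alexa 594 at 0.24 uM over 15 uM unlabeled; heparin inducer 20 uM final; 37 C, 6 hr; FP endpoint.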
Tau fluor counter: counter-screen for tau fibril formation inhibitors. tau K18 P301L Alexa594 fluorescence, heparin fibrillization. Potency, µM (highest dose often 57.7 µM), for inactives: at the top dose activity change, negative = decrease. AID 1463. 280,000 tested, 0.93% active; note: nearly all actives have a fitted effect of over 55% in size
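Human tau K18 P301L (15 uM unlabeled, 0.24 uM Alexa 594-labeled) in 100 mM sodium acetate pH 7 with 20 uM heparin, 6 hr at 37 C. ThT 30 uM added, 1 hr ambient; Alexa 594 FP and total fluorescence read at 555/632 nm.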
Tau fibril ThT: blocks human tau fibril formation measured by thioflavin T | P10636 | recombinant tau K18 P301L (four-repeat tau fragment), heparin-induced fibrillization, ThT fluorescence | Potency, µM (series often up to 57.4 µM), for inactives: top-dose activity, negative = inhibition, most hits filed as inhibitors | 270,000 tested, 2.1% active; note: nearly all actives have a fitted effect of over 55% in size
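Tau K18 P301L fragment (15 uM unlabeled plus 0.24 uM Alexa 594-labeled) in 100 mM sodium acetate pH 7 with compound, fibrillization induced by 20 uM heparin for 6 hr at 37 C. Thioflavin T (30 uM) added, fluorescence read after 1 hr (ex 450, em 510 nm).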
HPGD block: inhibitors of human 15-hydroxyprostaglandin dehydrogenase (HPGD). P15428. purified HPGD, NADH fluorescence kinetic, PGE2 substrate. Potency, µM, without a hit: at the top dose activity change, negative = inhibition, most hits filed as inhibitors. 150,000 tested, 4.3% active; active = well fitted inhibition curve with a large enough effect, not every such curve was filed as active; inconclusive = small, poorly fitted or top-dose-only effect, or another doubt; inactive = no such curve, though single readings can be large or run the other way
Target sequence (P15428 whole entry, looked up): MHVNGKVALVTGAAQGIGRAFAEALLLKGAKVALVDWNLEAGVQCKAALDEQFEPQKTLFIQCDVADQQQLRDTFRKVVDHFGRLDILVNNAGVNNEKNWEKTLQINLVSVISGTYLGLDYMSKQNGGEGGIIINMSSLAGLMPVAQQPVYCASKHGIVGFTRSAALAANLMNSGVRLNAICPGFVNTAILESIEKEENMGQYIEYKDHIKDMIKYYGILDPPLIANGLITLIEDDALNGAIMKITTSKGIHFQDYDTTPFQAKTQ
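NADH formation kinetics: reaction with 30 uM PGE2 and 1 mM NAD+ (final), 20 nM enzyme, Tris-HCl pH 8 with Tween 20, after 15 min compound preincubation at room temperature. Fluorescence change, last versus first of five reads.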
ALDH1A1 inh: inhibitors of human aldehyde dehydrogenase 1A1; AID 1030; P00352; Purified ALDH1A1, NADH fluorescence, propionaldehyde substrate; Potency, µM (series often up to 75.3 µM), inactives show at the top dose activity, negative = inhibition, most hits filed as inhibitors; 220,000 tested, 7.3% active; active = well fitted inhibition curve with a large enough effect, not every such curve was filed as active; inconclusive = small, poorly fitted or top-dose-only effect, or another doubt; inactive = no such curve, though single readings can be large or run the other way;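 note: plate controls were no enzyme wells and a reference inhibitor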
NPSR antag: antagonists of human neuropeptide S receptor cAMP signaling; Potency, µM (series often up to 38.3 µM), without a hit: at the top dose activity change, negative = inhibition, usual class: inhibitors; CHO-NPSR cells, cAMP TR-FRET, antagonist mode; 220,000 tested, 1% active; note: nearly all actives have a fitted effect of over 50% in size
Target sequence (Q6W5P4 whole entry, looked up): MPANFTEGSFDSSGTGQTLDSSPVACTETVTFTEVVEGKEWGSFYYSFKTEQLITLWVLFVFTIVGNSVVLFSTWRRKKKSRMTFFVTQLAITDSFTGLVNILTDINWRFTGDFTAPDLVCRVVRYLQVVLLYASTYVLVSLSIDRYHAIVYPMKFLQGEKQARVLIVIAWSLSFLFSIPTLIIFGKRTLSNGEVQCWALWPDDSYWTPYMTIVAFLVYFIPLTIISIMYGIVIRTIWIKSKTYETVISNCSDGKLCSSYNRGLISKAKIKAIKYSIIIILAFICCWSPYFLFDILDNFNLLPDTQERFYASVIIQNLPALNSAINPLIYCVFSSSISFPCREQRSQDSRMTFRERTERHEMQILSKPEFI
* hit, by the source's call; ? = inconclusive; / = not tested or not shown; [ ] = remark or other dose. Unless noted, calls come from the whole dose curve; as a rule, active = well fitted curve in the direction sought with a large enough effect; inconclusive = small, poorly fitted or top-dose-only effect, or another doubt; inactive = no such curve, though single readings can be large; an effect the other way counts as inactive or inconclusive. Unless noted, % is set by controls: 0 for no effect and ±100 for the full control effect; potency is the fitted concentration of half-maximal effect.

SMILES	Tau FP inhib	Tau fluor counter	Tau fibril ThT	HPGD block	ALDH1A1 inh	NPSR antag
Cc1ccccc1CNC(=O)C(C)N(c1ccccc1)S(C)(=O)=O (stereo unspecified)	7.9%	2.5%	1.6%	/	/	/
COc1ccc(N2CCN(C(CNS(=O)(=O)c3cccs3)c3cccnc3)CC2)cc1 (stereo unspecified)	7.1%	-21.9%	-18.6%	-7.7%	-17.6%	-16.0%[46.1 µM]
Cc1ccc2nc(N3C(=O)C(O)=C(C(=O)c4cc5ccccc5o4)C3c3cccs3)sc2c1 (stereo unspecified)	1.5%	-13.8%	?	-28.5%	20µM*	1.8%[46.1 µM]
N#Cc1ccc(CSCC(=O)NN=C2CCCC2)cc1	2.4%	-3.1%	-14.6%	/	?	12.9%
CCCN(CCC)CCCNC(=O)C1CCC(CNS(=O)(=O)c2cccc3nsnc23)CC1 (stereo unspecified)	-9.1%	-7.1%	-3.0%	/	/	/
CC1(C)N([O-])c2cc([N+](=O)[O-])ccc2[N+]1=O	8.91µM*	?	2µM*	/	/	1.8%[7.67 µM]
CC1CN(c2ccc(Cl)cc2[N+](=O)[O-])CCN1S(C)(=O)=O (stereo unspecified)	-5.3%	1.5%	-9.8%	/	33.1%	5.9%
COC(=O)c1ccc(-n2nnnc2SCC(=O)Nc2ccccc2C(=O)OC)cc1	-15.3%	-14.9%	-0.2%	-21.5%	-1.3%	?
CCOC(=O)c1cc(-c2ccc(C)cc2)n(CC(=O)NC2CCCCCC2)c1C	-1.7%	0.9%	-0.3%	/	/	/
CCOc1ccc(N2Nc3n[nH]c(N)c3N2)cc1	1.1%	?	12.6µM*	-0.7%	-2.4%	-13.5%[46.1 µM]
Cc1nn(-c2ccccc2)c(N)c1N=Nc1ccccc1	2.1%	?	8.91µM*	20µM*	?	-34.4%
O=C(N/N=C/c1ccc(N2CCCCC2)o1)c1ccccc1	2.3%	-2.6%	?	15.8µM*	25.1µM*	-0.6%
O=C(Nc1nnc(COc2ccc(Cl)cc2)s1)C1CCCO1 (stereo unspecified)	-2.0%	-9.7%	-13.3%	17.8µM*	10µM*	-5.2%[46.1 µM]
Cc1csc2nc(COc3ccccc3NC(=O)c3ccc(C(C)(C)C)cc3)cc(=O)n12	-9.3%	-11.7%	?	/	/	/
O=C(Nc1nnc(COc2ccc(Cl)cc2)s1)c1cccs1	?	-10.3%	-6.7%	25.1µM*	10µM*	-12.4%[46.1 µM]
CC(C)(C)C(=O)Cn1ncc(Cl)c(Cl)c1=O	1.2%	8.9%	7.6%	/	?	-17.0%
CCc1c(C)sc(NC(=O)c2ccco2)c1C(=O)N1CCCCC1	-0.7%	-2.9%	?	-4.2%	25.1µM*	-15.6%[46.1 µM]
Cc1ccc(CNC(=O)C2CCC(CNc3c(N4CCC(C)CC4)c(=O)c3=O)CC2)cc1 (stereo unspecified)	2.5%[0.0958 µM]	5.1%[0.0958 µM]	/	/	/	0.5%
CCCCCCCC1=CC2=CC(=O)C(C)(O)C(=O)C2=CN1CCCC (stereo unspecified)	3.5%[11.6 µM]	-14.3%[11.6 µM]	-17.0%[11.5 µM]	/	-2.3%[13.5 µM]	/
COc1ccc(CCNC(=O)CSc2n[nH]c(C)c2[N+](=O)[O-])cc1OC	6.0%	-9.8%	-13.7%	/	28.2µM*	21.6%
CCC1CCCCN1CCCNC(=O)c1ccc2c(c1)sc1nc(-c3ccc(F)cc3)cn12 (stereo unspecified)	-0.4%	-0.4%	-2.9%	/	/	/
Cc1cc2ccccc2n1CCNC(=O)c1cc(C(F)(F)F)cc(C(F)(F)F)c1	-7.0%	-3.5%	1.3%	/	/	/
CC(C)Oc1cccc(C(=O)C2CCCN(Cc3cnn(C(C)C)c3)C2)c1 (stereo unspecified)	3.0%	-2.6%	?	/	10µM*	-2.4%
O=C(NCCc1c[nH]c2ccccc12)C(=O)NCC1OCCCN1S(=O)(=O)c1ccc(F)cc1 (stereo unspecified)	13.8%	-23.8%	-10.4%	-14.8%	?	8.8%
S=C(c1nc2ccccc2[nH]1)N1CCOCC1	-15.1%	-6.8%	-6.2%	?	12.6µM*	-3.4%[46.1 µM]
SMILES	Tau FP inhib	Tau fluor counter	Tau fibril ThT	HPGD block	ALDH1A1 inh	NPSR antag
CCC1CCCCN1CCCNC(=O)c1ccc2c(c1)N(Cc1ccccc1F)C(=O)c1ccccc1S2(=O)=O (stereo unspecified)	-0.5%	-23.1%	2.4%	/	/	/
N#CCC(=O)N/N=C/c1coc2ccccc2c1=O	1.9%	-16.0%	/	/	/	-4.9%
O=C(CN1C(=O)S/C(=C\C=C\c2ccccc2)C1=O)Nc1ccc(C(=O)O)cc1	0.4%	-14.4%	?	/	12.6µM*	19.3%
CC1=NN(c2ccc(Cl)cc2)C(=O)C1C(c1ccccc1O)c1c(C)[nH]n(-c2ccc(Cl)cc2)c1=O (stereo unspecified)	?	?	?	7.94µM*	7.51µM*	-10.6%[46.1 µM]
CC(C)CCCNc1nc(N2CCOCC2)nc(N2CCOCC2)n1	3.6%	-7.4%	-8.1%	-3.3%	-0.1%	-17.5%
Cc1sc(NC(=O)c2ccco2)c(C(c2cccnc2)N2CCC(C)CC2)c1C (stereo unspecified)	-5.2%	-25.8%	-17.4%	-16.7%	-8.9%	12.6µM*
Cn1c(=O)cc(OCCCC(=O)NC2CCCC2)c2ccccc21	1.5%	-1.6%	-11.5%	14.1µM*	2.8%	-5.9%[46.1 µM]
C/C=C/c1ccc(OC(C)[C@@H](O)c2ccc(O)c(OC)c2)c(OC)c1 (stereo partly specified)	0.2%	-22.5%	-11.5%	-19.6%	?	/
O=C(CN1C(=O)C2CC=CCC2C1=O)N1CCN(c2ccc([N+](=O)[O-])cc2)CC1 (stereo unspecified)	-8.1%	-16.7%	?	/	25.1µM*	3.6%
Cn1c(=O)c2c(=O)cc(NNC(=O)CC#N)[nH]c2n(C)c1=O	1.9%	-0.6%	-13.2%	/	0.7%	4.0%
CCCNC(=O)c1noc2c1CCc1cc(OC)ccc1-2	0.0%	-15.0%	?	/	?	4.8%
O=C(N/N=C/C=C\c1ccco1)c1cccs1	?	-18.8%	?	/	28.2µM*	-49.5%
Cc1csc(=Nc2ccccc2)n1Cc1ccco1	-10.2%	-18.6%	?	/	15µM*	-12.9%
COc1ccc(NC(=S)Nc2ccc3cn[nH]c3c2)cc1	-13.2%	-24.8%	?	/	?	3.2%
O=C(CSc1ccc(-c2ccccc2)nn1)N1CCOCC1	5.5%	-0.7%	-7.9%	-21.8%	28.2µM*	-8.4%[46.1 µM]
COc1ccc(-c2nc3c(c4c2C[C@H](c2ccccc2)OC4)CN(S(=O)(=O)c2ccc4c(c2)OCCN4C)CC3)c(C)c1	5.7%[11.6 µM]	2.9%[11.6 µM]	4.4%[11.5 µM]	-0.2%	?	/
Cc1ccc2c(c1)/C(=N/N1C(=O)c3ccccc3C1=O)C(=O)N2	-2.8%	-4.7%	?	-6.3%	-7.1%	1.6%
CN1CCN(C(=O)CCCOc2cc(=O)n(C)c3ccccc23)CC1	-5.5%	-11.2%	-9.2%	-6.3%	5.2%	0.4%[46.1 µM]
Cc1ccc(-c2c(C)sc3ncn(CC(=O)N4CCOCC4)c(=O)c23)cc1C	-5.4%	-6.2%	/	/	/	-7.8%
N#C/C(=C/c1ccc(N2CCOCC2)o1)c1ccc(Br)cc1	?	?	14.1µM*	?	15.8µM*	-28.6%[46.1 µM]
O=S(=O)(NCC(c1cccnc1)N1CCN(c2ccccc2)CC1)c1cccs1 (stereo unspecified)	2.1%	-13.3%	-13.2%	-10.6%	2.51µM*	-11.5%[46.1 µM]
COCCNC(=O)c1ccc(CN2CCc3ccccc3C2)cc1	5.7%	8.8%	3.5%	14.1µM*	8.3%	13.2%
COc1ccc(/C=C(/CC(=O)NCc2ccc(Cl)cc2)c2nc3ccccc3s2)cc1	0.2%	-15.9%	-6.0%	?	?	-25.4%
